Measurements published in PubChem BioAssay AID743415 (Broad Institute, 2014).
Potency and affinity values are given separately. Activity calls are given as the source filed them.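 How the source made its calls: active means compounds lowering Shn3 expression whose fitted half-maximal concentration is at most twice the top valid dose; inconclusive means flat partial decrease or an invalid curve fit; inactive means the rest.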

Assay: reduction of endogenous Shn3 mRNA, dose response, qPCR, Clone20 cells, cherry-pick (AID 743415)
Settings: overnight; series mostly up to 35 µM

Row | Compound | outcome
1 | Cc1ccccc1OCCOC(=O)c1cc(S(=O)(=O)N2CCCCC2)ccc1N1CCOCC1 | inactive
2 | Cc1nc(NC(C)c2ccccc2)c2oc3ccccc3c2n1 (configuration not stated) | inactive
3 | CC(Sc1nc2ccccc2c(=O)n1C)C(=O)N(C)C1CCCCC1 (configuration not stated) | inactive
4 | CNc1ccccc1C(C)(C)c1cc(-c2cccc(OC)c2)no1 | inactive
5 | COc1ccc(CC(=O)Nc2ccncc2Cl)cc1 | inactive
6 | O=C(Nc1ccc(N2CCOCC2)cc1)c1ccc(Cl)c(S(=O)(=O)N2CCCC2)c1 | inactive
7 | CCN(CC)S(=O)(=O)c1ccc(S(=O)(=O)Nc2c(C)nn(C)c2C)cc1 | inactive
8 | Cc1ccc2c(c1)nnn2C1CCN(S(=O)(=O)c2ccc(C(=O)N3C(C)CCCC3C)cc2)CC1 (configuration not stated) | inactive
9 | CC(C)CCOc1cccc(OCC(=O)Nc2ccncc2)c1 | inactive
10 | O=C(Cn1cnc2ccccc21)Nc1cccc(S(=O)(=O)N2CCCC2)c1 | inactive
11 | COc1ccc(OC)c(NC(=O)CN(Cc2ccc(F)cc2)C2CCCCC2)c1 | inactive
12 | CC1Cc2cc(S(=O)(=O)N3CCN(c4ccc(Cl)cc4)CC3)ccc2N1C(=O)C1CC1 (configuration not stated) | inactive
13 | CCn1c(CNC(=O)c2cc(OC)c(OC)c(OC)c2)cc2cc(C)ccc21 | inactive
14 | CC(C)Cn1c(N)c(C(=O)COC(=O)C2Cc3ccccc3CN2S(C)(=O)=O)c(=O)n(C)c1=O (configuration not stated) | inactive
15 | CCOC(=O)c1oc2ccc(S(=O)(=O)n3nc(-c4ccc(OC)cc4)cc3N)cc2c1C | inactive
16 | CCCCNc1cc(C)nc(NCc2ccccc2)n1 | inactive
17 | Cc1cccc(NS(=O)(=O)c2ccc(C3CCCCC3)cc2)c1 | inactive
18 | CC(=O)N1c2ccc(S(=O)(=O)N3CCC(C(=O)N4CCN(c5cccc(C(F)(F)F)c5)CC4)CC3)cc2CC1C (configuration not stated) | inactive
19 | CN(CC(=O)Nc1ccccc1Cl)C(=O)c1cccc(S(=O)(=O)N2CCN(c3ccccc3)CC2)c1 | inactive

Row | Compound | outcome
20 | CCN(CC)c1ccc(NC(=O)CN2C(=O)CSc3ncccc32)c(C)c1 | inactive
21 | COCCNc1nc(NCc2ccc(C(C)C)cc2)c2sccc2n1 | inactive
22 | O=C(Nc1ccc(Cl)cc1)c1cc(S(=O)(=O)N2CCOCC2)cs1 | inactive
23 | O=C(COC(=O)c1n[nH]c2ccccc12)Nc1ccc(S(=O)(=O)N2CCCC2)cc1 | inactive
24 | Cc1ccnc(SCC(=O)Nc2sc3c(c2C#N)CCCC3)n1 | inactive
25 | Cc1ccc(-c2csc(N3CCC(NS(=O)(=O)c4ccc5c(c4)OCCO5)CC3)n2)cc1 | inactive
26 | CC(C)(C)C(=O)Nc1cc2nn(-c3ccccc3)nc2cc1Cl | inactive
27 | CCOC(=O)c1cn(CC(=O)Nc2cccc(Cl)c2C)nn1 | inactive
28 | COc1cccc(-n2c(C)nc3c(cnn3-c3ccc(Cl)cc3)c2=O)c1 | inactive
29 | COc1cc(NC(=O)c2cccc3c(-c4cccnc4)coc23)cc(OC)c1OC | inactive
30 | CCCn1c(C)cc(C(=O)CN2C(=O)c3ccccc3S2(=O)=O)c1C | inactive
31 | CCCOC(=O)c1ccc(OCC(O)Cn2c(C)nc3ccccc32)cc1 (configuration not stated) | inactive
32 | CCOC(=O)C1CCCN(S(=O)(=O)c2ccc(S(=O)(=O)N3CCCC3)cc2)C1 (configuration not stated) | inactive
33 | Cc1nc2scc(C)n2c(=O)c1S(=O)(=O)Nc1ccc(N2CCOCC2)c(Cl)c1 | inactive
34 | Cc1nc2ccccc2cc1OCc1ccc(F)cc1 | inactive
35 | Cc1ccccc1C(=O)N1CCN(c2ccc(NC(=O)CSc3ccc(Cl)cc3)cc2)CC1 | inactive
36 | CCOc1ccc(Cn2nnc(C(=O)Nc3cc(OC)cc(OC)c3)c2N)cc1 | inactive
37 | O=C(CSc1c2c(nc3ccc(Cl)cc13)CCCC2)NCc1ccco1 | inactive
